25 compounds from PubChem BioAssay can be followed below.

Test [1] deals with Nuclear receptor coactivator 3 (Homo sapiens) (UniProt Q9Y6Q9). In words: NCOA3 GAL4-fusion reporter inhibition – cell-based, luminescence, quadruplicate, confirmation (AID 588792;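 active = mean inhibition over 43.08%, the solvent-only control mean plus 3 SD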;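 also: 0% = DMSO treated cells and 100% = gossypol at 36 µM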). Particulars: HEK293 GAL4-SRC3 luciferase reporter, at 3.6 µM, hits give high values. On the technique in general: Reporter assays use an easily measured gene product as a stand-in for the process of interest.
Chain of Nuclear receptor coactivator 3 (Homo sapiens) (Q9Y6Q9 whole entry, looked up, the tested form may be a part): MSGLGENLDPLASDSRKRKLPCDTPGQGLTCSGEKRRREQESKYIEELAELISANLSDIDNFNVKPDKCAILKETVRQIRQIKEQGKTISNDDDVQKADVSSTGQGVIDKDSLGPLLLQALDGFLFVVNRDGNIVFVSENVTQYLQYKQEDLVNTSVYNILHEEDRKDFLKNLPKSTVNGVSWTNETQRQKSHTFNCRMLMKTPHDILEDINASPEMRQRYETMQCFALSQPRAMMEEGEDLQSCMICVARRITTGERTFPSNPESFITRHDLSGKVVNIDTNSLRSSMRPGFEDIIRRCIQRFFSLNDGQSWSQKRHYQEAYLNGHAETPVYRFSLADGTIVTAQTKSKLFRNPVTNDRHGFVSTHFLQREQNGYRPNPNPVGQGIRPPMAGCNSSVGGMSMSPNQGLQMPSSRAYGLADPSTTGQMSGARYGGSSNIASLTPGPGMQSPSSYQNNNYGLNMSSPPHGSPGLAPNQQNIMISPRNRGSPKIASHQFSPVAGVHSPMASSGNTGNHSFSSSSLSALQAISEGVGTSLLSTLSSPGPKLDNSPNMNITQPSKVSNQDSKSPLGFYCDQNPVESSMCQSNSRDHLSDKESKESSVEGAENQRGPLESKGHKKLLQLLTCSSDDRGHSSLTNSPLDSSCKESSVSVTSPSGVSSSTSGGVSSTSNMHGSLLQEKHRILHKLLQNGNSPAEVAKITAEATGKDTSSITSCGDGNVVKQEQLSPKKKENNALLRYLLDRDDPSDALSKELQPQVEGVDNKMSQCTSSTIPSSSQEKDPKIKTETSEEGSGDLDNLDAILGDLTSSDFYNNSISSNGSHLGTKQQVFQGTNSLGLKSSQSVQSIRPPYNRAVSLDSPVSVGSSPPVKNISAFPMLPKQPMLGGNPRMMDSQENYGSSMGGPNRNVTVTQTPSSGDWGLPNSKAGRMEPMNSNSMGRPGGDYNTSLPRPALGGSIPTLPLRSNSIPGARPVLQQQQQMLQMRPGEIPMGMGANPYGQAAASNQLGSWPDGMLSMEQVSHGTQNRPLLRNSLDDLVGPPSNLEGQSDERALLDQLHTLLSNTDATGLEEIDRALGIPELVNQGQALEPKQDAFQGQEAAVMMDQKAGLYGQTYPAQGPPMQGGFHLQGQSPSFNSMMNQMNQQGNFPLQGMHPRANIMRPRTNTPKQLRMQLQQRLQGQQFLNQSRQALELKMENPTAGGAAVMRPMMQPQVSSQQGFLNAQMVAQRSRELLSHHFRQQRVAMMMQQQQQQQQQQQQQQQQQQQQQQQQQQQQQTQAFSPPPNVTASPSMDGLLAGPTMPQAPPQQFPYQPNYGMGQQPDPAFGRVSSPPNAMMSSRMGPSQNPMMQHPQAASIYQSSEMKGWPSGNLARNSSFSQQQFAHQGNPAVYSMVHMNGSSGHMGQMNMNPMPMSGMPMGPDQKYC

For test [2], the system named is transactivating tegument protein VP16 (Human herpesvirus 1), Gal4-VP16 luciferase reporter. In words: repression of VP16-driven luciferase reporter – cell-based, luminescence, high throughput, counter-screen for SRC3 inhibitor project (AID 588794; in the data active = inhibition above about 30%). Particulars: mammalian cells, at 3.6 µM, hits give high values.
The subject of test [3] is transactivating tegument protein VP16 (Human herpesvirus 1). In words: compounds suppressing VP16-driven luciferase signal – cell-based, luminescence, single concentration, counter-screen for SRC2 inhibitor project (AID 652007). Particulars: cell-based VP16 transactivation luciferase reporter, at 8.9 µM, hits give high values. In general terms: A counterscreen serves to expose hits that act by an unwanted route or on another target.

Test [4] has as its target Nuclear receptor coactivator 2 (Homo sapiens) (UniProt Q15596). In words: inhibition of GAL4-SRC2 driven luciferase expression – cell-based, luminescence, HEK293, triplicate, confirmation (AID 652008;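 active = mean inhibition above 46.5%, the solvent-only control mean plus 3 SD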;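 also: 0% = DMSO-treated cells and 100% = Gossypol at 36 µM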). Particulars: HEK293 GAL4-SRC2 luciferase reporter, at 8.9 µM, hits give high values.

Values without a mark were called inactive. Activity calls are given as the source filed them. Rule as the data show it, unless noted: active = inhibition above about 36%; inactive = the rest.

Chain of Nuclear receptor coactivator 2 (Homo sapiens) (Q15596 whole entry, looked up, the tested form may be a part): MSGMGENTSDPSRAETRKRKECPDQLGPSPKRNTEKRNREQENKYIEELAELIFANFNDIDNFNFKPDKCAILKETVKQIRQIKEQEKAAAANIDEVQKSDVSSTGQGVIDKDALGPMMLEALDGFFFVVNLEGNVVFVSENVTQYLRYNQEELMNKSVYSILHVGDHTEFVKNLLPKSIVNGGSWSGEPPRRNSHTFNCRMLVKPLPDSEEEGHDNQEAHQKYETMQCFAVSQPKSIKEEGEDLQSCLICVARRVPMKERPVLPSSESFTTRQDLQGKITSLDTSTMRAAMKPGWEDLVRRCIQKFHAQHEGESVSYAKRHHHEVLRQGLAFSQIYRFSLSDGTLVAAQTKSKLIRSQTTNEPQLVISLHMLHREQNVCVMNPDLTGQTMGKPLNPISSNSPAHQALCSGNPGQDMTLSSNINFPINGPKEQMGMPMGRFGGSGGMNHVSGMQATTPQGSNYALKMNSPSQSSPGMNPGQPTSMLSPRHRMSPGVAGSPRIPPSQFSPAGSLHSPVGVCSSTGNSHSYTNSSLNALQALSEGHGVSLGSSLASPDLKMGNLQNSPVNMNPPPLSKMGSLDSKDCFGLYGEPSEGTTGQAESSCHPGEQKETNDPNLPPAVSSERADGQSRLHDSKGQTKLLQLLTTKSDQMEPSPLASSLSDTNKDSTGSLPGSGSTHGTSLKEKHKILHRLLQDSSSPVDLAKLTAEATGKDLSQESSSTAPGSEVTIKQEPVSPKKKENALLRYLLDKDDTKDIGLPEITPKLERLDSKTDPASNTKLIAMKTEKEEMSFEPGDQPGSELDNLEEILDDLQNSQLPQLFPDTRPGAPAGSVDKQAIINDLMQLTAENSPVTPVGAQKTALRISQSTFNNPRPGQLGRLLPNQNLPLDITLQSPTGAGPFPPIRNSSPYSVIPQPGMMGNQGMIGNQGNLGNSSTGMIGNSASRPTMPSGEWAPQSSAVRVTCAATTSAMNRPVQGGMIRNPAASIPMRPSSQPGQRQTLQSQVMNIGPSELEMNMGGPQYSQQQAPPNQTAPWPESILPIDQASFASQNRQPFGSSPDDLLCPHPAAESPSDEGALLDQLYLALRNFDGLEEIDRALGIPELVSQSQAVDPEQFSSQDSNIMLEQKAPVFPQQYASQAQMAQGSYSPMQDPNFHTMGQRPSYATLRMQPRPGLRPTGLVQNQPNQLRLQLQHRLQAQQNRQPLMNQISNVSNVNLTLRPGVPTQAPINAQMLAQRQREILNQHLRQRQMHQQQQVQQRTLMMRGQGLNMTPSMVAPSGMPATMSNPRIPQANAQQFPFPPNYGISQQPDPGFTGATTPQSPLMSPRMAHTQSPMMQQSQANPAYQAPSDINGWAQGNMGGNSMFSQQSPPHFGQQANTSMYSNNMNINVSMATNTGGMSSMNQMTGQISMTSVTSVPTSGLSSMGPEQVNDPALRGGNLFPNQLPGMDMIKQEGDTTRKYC

The term inhibition denotes the drop in the measured response relative to a control, in per cent. Turning to `Cc1nn(C)cc1C(C)NC(=O)c1cc(COc2cccc3cnccc23)on1` (stereo not given), the inhibition in test [1] was 18.6%; in test [2] it was 24.9%; in test [3] it was -5.71%; in test [4], 33.3%.
`COCCN(C(=O)CCl)C(C(=O)NC1CCCCC1)c1ccccc1C` (stereo not given): the inhibition is 52.3% (active) in test [1], 38.7% (active) in test [2], 45.5% (active) in test [3] and 58.5% (active) in test [4].
As for `O=C(c1ccc(F)cc1)C(CN1CCOCC1)c1ccccc1` (stereo not given), the inhibition is 44.1% (active) in test [1], 55.9% (active) in test [2], 35% in test [3] and 82.6% (active) in test [4].
For `Cc1cccc(CN2CCN(C(=O)CCl)CC2)c1` the same measures were 31.7%, 18.2%, 38% (active) and 33.5%.
In the same order, the values of `O=S(=O)(c1ccc(F)cc1)c1snnc1-c1ccccc1` are 29%, 8.39%, 27.8% and 28.7%.
For `COc1ccc2nc(C)cc(Sc3nc4ccccc4s3)c2c1`, the inhibition in test [1] is 28.2%; in test [2], 18.1%; in test [3] it was 26%; in test [4] it was 51.3% (active).
In the same order, the values of `Cc1ccc(-n2c(C)cc(C(=O)COc3cccnc3[N+](=O)[O-])c2C)cc1` are 34.5%, -10.3%, -23% and 64% (active).
For `O=C(OCc1ccccc1)c1ccc(NCc2cc(O)ccc2O)cc1` the same measures were 70.6% (active), 25.9%, 94.5% (active) and 90% (active).
On to `Cc1noc(C)c1COC(=O)c1cccc(S(=O)(=O)N2CCCCCC2)c1`, for which the inhibition was 8.78% in test [1], 20.2% in test [2], 9.01% in test [3] and 13% in test [4].
For `O=C(Nc1ccccc1)NN(C(=O)CCl)c1ccccc1` the same measures were -0.31%, 13.4%, 32.9% and 56.9% (active).
For `CCN(CC)S(=O)(=O)c1cccc(C(=O)N/N=C(\C)c2ccc(O)cc2O)c1` the same measures were 66.7% (active), 43.7% (active), 2.49% and 31.6%.
For `O=C(/C=C/c1ccccc1)CC(O)(c1ccccc1)C(F)(F)C(F)F` (stereo not given) the same measures were 11%, 4.32%, 7.22% and 19.9%.
On to `CC(=O)OCCN1c2ccccc2Sc2cnccc21`, for which the inhibition is 43.4% (active) in test [1], 26.4% in test [2], -4.99% in test [3] and 23.7% in test [4].
For the compound `CC(=O)Nc1ccc(NC2=C/C(=N/S(=O)(=O)c3cccs3)c3ccccc3C2=O)cc1`, the inhibition in test [1] was 3.29%; in test [2] it was 9.98%; in test [3], 9.81%; in test [4] it was 49.5% (active).
For `Cc1c(/C(O)=C2\C(=O)C(=O)N(CCN(C)C)C2c2ccccc2)cnn1-c1ccccc1` (stereo not given) the same measures were 15.8%, -3.19%, -15.3% and 10.1%.
In the same order, the values of `O=C(Cc1ccc(Cl)cc1)c1c[nH]c(C(=O)NCc2cccnc2)c1` are 95.9% (active), 56% (active), 93.5% (active) and 95.2% (active).
In the same order, the values of `CCN(CC)c1ccc(-n2c(C)c(C(C)=O)c(C(C)=O)c2C)cc1` are 4.48%, 25.7%, -2.52% and 11.8%.
In the case of `Cc1ccc(-n2nnnc2Sc2ccc(S(=O)(=O)NCCN(C)C)cc2[N+](=O)[O-])cc1`, the inhibition in test [1] was 33.8%; in test [2], 35.9% (active); in test [3] it was 18.6%; in test [4] it was 31.4%.
Regarding `CCc1ccc(/C=C/C(=O)c2c(C)cc(C)[nH]c2=O)cc1`, the inhibition is 55.5% (active) in test [1], 50.1% (active) in test [2], 17.5% in test [3] and 40.1% in test [4].
For the compound `O=S(=O)(/C(=C/c1ccc(C(F)(F)F)cc1)c1nc2ccccc2[nH]1)c1ccccc1`, the inhibition in test [1] was 61.5% (active); in test [2], 58.3% (active); in test [3] it was 71.8% (active); in test [4] it was 30.6%.
For `CC(C)(C)C(=O)Nc1ccc(C(=O)N/N=C/c2ccccc2OC(=O)c2ccc(Cl)cc2)cc1` the same measures were 27.4%, 7.22%, 6.84% and 35.1%.
For `CC(C)(C)c1ccc(-c2noc(CCC(=O)Nc3cccnc3)n2)cc1` the same measures were 41%, 25.7%, 67.8% (active) and 80.8% (active).
For `Cc1ccc(-n2c(-c3ccc(Cl)cc3)c[n+]3c2CCC3)cc1` the same measures were 16.1%, 21.9%, 13.4% and 18.6%.
As to `CCc1ccc(-c2nc(CS(=O)CC(=O)NCc3ccco3)c(C)o2)cc1` (stereo not given), the inhibition in test [1] is 10.8%; in test [2], -12.6%; in test [3], 3.28%; in test [4], 56.7% (active).
In the same order, the values of `COc1ccc(-c2csc3ncnc(NCCN4CCOCC4)c23)cc1` are 34.1%, 37.6% (active), 0.34% and 41.1%.
